# Data as given in publication PMC11062922 (Nature Chemical Biology, 2023).
# Where two headings read alike, the source gives them in different places.
# Experiments:
# Parameters in all cases: species or system human, MV4-11 + K-562 + COLO205 + SK-N-BE2 + OVCAR-8
# [1] = system: AURKA; settings: read-out: apparent Kd, n = 1
# [2] = system: BCR; settings: read-out: apparent Kd, compound concentrations: 100 nM and 1000 nM (sheet 'Samples'), n = 1
# [3] = system: EPHA4; settings: read-out: apparent Kd, compound concentrations: 100 nM and 1000 nM (sheet 'Samples'), n = 1
# [4] = system: EPHA5; settings: read-out: apparent Kd, compound concentrations: 100 nM and 1000 nM (sheet 'Samples'), n = 1
# [5] = system: EPHB2; settings: read-out: apparent Kd, compound concentrations: 100 nM and 1000 nM (sheet 'Samples'), n = 1
# [6] = system: EPHB4; settings: read-out: apparent Kd, compound concentrations: 100 nM and 1000 nM (sheet 'Samples'), n = 1
# [7] = system: PRKACA; settings: read-out: apparent Kd, compound concentrations: 100 nM and 1000 nM (sheet 'Samples'), n = 1
# [8] = system: PRKACB; settings: read-out: apparent Kd, compound concentrations: 100 nM and 1000 nM (sheet 'Samples'), n = 1
# [9] = system: TNK1; settings: read-out: apparent Kd, compound concentrations: 100 nM and 1000 nM (sheet 'Samples'), n = 1
# [10] = system: TNK2; settings: read-out: apparent Kd, compound concentrations: 100 nM and 1000 nM (sheet 'Samples'), n = 1
# [11] = system: CSNK1D; settings: read-out: apparent Kd, n = 1
# [12] = system: STK4; settings: read-out: apparent Kd, n = 1
# [13] = system: CDK16; settings: read-out: apparent Kd, n = 1
# [14] = system: CHEK1; settings: read-out: apparent Kd, compound concentrations: 100 nM and 1000 nM (sheet 'Samples'), n = 1
# [15] = system: MARK3; settings: read-out: apparent Kd; compound concentrations: 100 nM and 1000 nM (sheet 'Samples'), CATDS: 1.24991581563988E-2; n = 1
# [16] = system: PRKAG2; settings: read-out: apparent Kd; compound concentrations: 100 nM and 1000 nM (sheet 'Samples'), CATDS: 1.2141088500549201E-2; n = 1
# [17] = system: STK16; settings: read-out: apparent Kd, n = 1
# [18] = system: CAMKK2; settings: read-out: apparent Kd, compound concentrations: 100 nM and 1000 nM (sheet 'Samples'), n = 1
# [19] = system: MAPK10; settings: read-out: apparent Kd, n = 1
# [20] = system: MAPK9; settings: read-out: apparent Kd, n = 1
# [21] = compound concentrations:100 nM and 1000 nM (sheet 'Samples')
structure (smiles),measurement,setting,value
CN(c1ccc(NC(=O)Nc2cccc(Cl)c2)cc1)c1ccnc(N)n1.Cl [GW830707A],potency estimated from few doses,"[1]; compound concentrations: 100 nM and 1000 nM (sheet 'Samples'), CATDS: 1.10158492855777E-2",1100 nM
same,potency estimated from few doses,[2]; CATDS: 2.64796261985909E-2,26.5 nM
same,potency estimated from few doses,[3]; CATDS: 2.6652421745355599E-2,26.2 nM
same,potency estimated from few doses,[4]; CATDS: 2.89918726046417E-2,22 nM
same,potency estimated from few doses,[5]; CATDS: 3.95108410825031E-2,12.4 nM
same,potency estimated from few doses,[6]; CATDS: 6.0687941062208699E-2,6.3 nM
same,potency estimated from few doses,[7]; CATDS: 2.4809932188679999E-2,30.7 nM
same,potency estimated from few doses,[8]; CATDS: 1.9106655898432998E-2,60.7 nM
same,potency estimated from few doses,[9]; CATDS: 0.104039802479183,3.01 nM
same,potency estimated from few doses,[10]; CATDS: 3.7589632297420301E-2,13.5 nM
Cl.NCc1ccc(-c2nc(-c3ccc(Cl)c(O)c3)c(-c3ccncc3)[nH]2)cc1 [SB-476429-A],potency estimated from few doses,[11]; [21],1290 nM
Cc1cccc2c(-c3ccncn3)c(-c3ccc(F)cc3)nn12 [GW515532X],potency estimated from few doses,"[11]; compound concentrations: 100 nM and 1000 nM (sheet 'Samples'), CATDS: 0.213897093745788",1920 nM
Cc1cccc(Nc2nc(N[C@H]3CCNC3)ncc2C(N)=O)c1.Cl [GSK2197149A],potency estimated from few doses,[12]; [21],1490 nM
O=C(O)C(F)(F)F.O=c1[nH]ccc2nc(N[C@@H]3CCNC3)nc(Nc3ccc4c(c3)S(=O)(=O)CC4)c12 [GSK2181306A],potency estimated from few doses,"[13]; compound concentrations: 100 nM and 1000 nM (sheet 'Samples'), CATDS: 1.11902252687631E-2",620 nM
same,potency estimated from few doses,[14]; CATDS: 1.0862390298074001E-2,672 nM
same,potency estimated from few doses,"[11]; compound concentrations: 100 nM and 1000 nM (sheet 'Samples'), CATDS: 9.27581508882039E-3",1080 nM
same,potency estimated from few doses,[15],470 nM
same,potency estimated from few doses,[16],504 nM
same,potency estimated from few doses,"[17]; compound concentrations: 100 nM and 1000 nM (sheet 'Samples'), CATDS: 9.1549687714340792E-3",1130 nM
same,potency estimated from few doses,"[12]; compound concentrations: 100 nM and 1000 nM (sheet 'Samples'), CATDS: 2.0109118463760199E-2",175 nM
COc1cc(Nc2nccc(-c3cnn4ncccc34)n2)cc(OC)c1 [GW801372X],potency estimated from few doses,[18]; CATDS: 1.8078594286366201E-2,1750 nM
same,potency estimated from few doses,"[13]; compound concentrations: 100 nM and 1000 nM (sheet 'Samples'), CATDS: 1.6995450779384601E-2",2320 nM
same,potency estimated from few doses,"[11]; compound concentrations: 100 nM and 1000 nM (sheet 'Samples'), CATDS: 1.8156615660070499E-2",1710 nM
same,potency estimated from few doses,"[19]; compound concentrations: 100 nM and 1000 nM (sheet 'Samples'), CATDS: 2.5530057385415701E-2",532 nM
same,potency estimated from few doses,"[20]; compound concentrations: 100 nM and 1000 nM (sheet 'Samples'), CATDS: 1.8501615721313099E-2",1580 nM
same,potency estimated from few doses,"[17]; compound concentrations: 100 nM and 1000 nM (sheet 'Samples'), CATDS: 1.87533606847229E-2",1500 nM
Cc1cc(-c2ccnc(Nc3cccc(C#N)c3)n2)cc(C)c1O [GSK1440913A],potency estimated from few doses,"[19]; compound concentrations: 100 nM and 1000 nM (sheet 'Samples'), CATDS: 8.7033733779345604E-2",990 nM
Cc1ccccc1-n1ncc(C(=O)c2ccccc2)c1N [RO1151248-000],potency estimated from few doses,[2]; CATDS: 2.0148747001584599E-2,1380 nM
same,potency estimated from few doses,[18]; CATDS: 1.8448697661517601E-2,1790 nM
same,potency estimated from few doses,[14]; CATDS: 1.9023399407062401E-2,1630 nM
same,potency estimated from few doses,[3]; CATDS: 2.34305639617714E-2,955 nM
same,potency estimated from few doses,[4]; CATDS: 2.3755462861685599E-2,926 nM
same,potency estimated from few doses,[5]; CATDS: 2.84737750154796E-2,640 nM
same,potency estimated from few doses,[6]; CATDS: 3.0398268163298901E-2,567 nM
same,potency estimated from few doses,"[17]; compound concentrations: 100 nM and 1000 nM (sheet 'Samples'), CATDS: 1.8222125974055099E-2",1860 nM
same,potency estimated from few doses,[9]; CATDS: 3.5283149780083803E-2,439 nM
same,potency estimated from few doses,[10]; CATDS: 3.5082928227748202E-2,443 nM
CC(C)Oc1ccc2c(-c3ccnc(Nc4ccc(N5CCN(C)CC5)cc4)n3)cnn2n1 [GW696155X],potency estimated from few doses,[1]; [21],602 nM
same,potency estimated from few doses,[13]; [21],1910 nM
same,potency estimated from few doses,[19]; [21],1250 nM
same,potency estimated from few doses,[20]; [21],1010 nM
same,potency estimated from few doses,[17]; [21],39.2 nM
NCC(NC(=O)c1cc(-c2cn[nH]c2)c(-c2ccnc3[nH]ccc23)s1)c1ccccc1.NCC(NC(=O)c1cc(-c2cn[nH]c2)c(-c2ccnc3[nH]ccc23)s1)c1ccccc1.O=C(O)C(F)(F)F.O=C(O)C(F)(F)F (stereo not drawn) [GSK1325775A],potency estimated from few doses,"[11]; compound concentrations: 100 nM and 1000 nM (sheet 'Samples'), CATDS: 2.89439417277669E-2",2450 nM
same,potency estimated from few doses,[7]; CATDS: 4.90722253933666E-2,503 nM
same,potency estimated from few doses,[8]; CATDS: 4.09510310832654E-2,782 nM
